# A selection follows.
# aSyn UTR act – Activators via SNCA 5'UTR binding, MLPCN. alpha-synuclein 5'UTR reporter, activators screen. activity score, % (tested at 7.5 µM), hits read low. actives 7.1% (n = 300,000). AID 1814, 2009; in the data active means activity score below about -60%
# Hits are given with their value; n = inactive.
SMILES,aSyn UTR act
N#CC(Cc1ccc(OC(F)F)cc1)c1nc2ccccc2[nH]1 (centres undefined),-157
N#Cc1c(N2CCOCC2)nsc1-c1ccc(C(F)(F)F)cc1,-134
CC(C)OC(=O)c1ccc(NC(=O)c2ccco2)cc1,-140
O=C(Nc1nc2ccsc2c(=O)s1)C1CCC1,-96
O=C1NC(=S)N/C1=C\C=C\c1ccccc1,-104.2
CN(C(=O)c1cccnc1)c1nc(-c2ccccc2)cs1,-128.3
Clc1ccc(N=NN2CCOCC2)cc1,-70
CN(c1cnn(-c2ccccc2)c(=O)c1Cl)n1cccc1,-83
COc1ccc(-n2nc(N)c(C(N)=O)n2)cc1,-67.9
CC(C)(O)C(=O)N=Nc1c(O)[nH]c2ccccc12,-96
CC(=O)Nc1ncnc2c1c(-c1ccc(Cl)cc1)nn2C(C)(C)C,n
Cc1cc(-c2ccc(Br)cc2)n[nH]1,-120
O=C(NC(=S)NNC(=O)[C@H]1C[C@@H]1c1ccccc1)c1cccc(F)c1,n
Cc1nc2ccccn2c1C(=O)N=Nc1c(O)[nH]c2ccccc12,-103
CC(C)c1ccc(/C=C2\SC(=O)N(CC(=O)NC3CCS(=O)(=O)C3)C2=O)cc1 (centres undefined),-90
Cc1cc2oc3ccc(NCCCn4ccnc4)cc3c(=O)c2cc1C,-85.9
O=c1nc2sc3ccccc3n2c(=O)n1-c1ccc(Cl)cc1,-189
O=C(COc1ccc(/C=N/NC(=O)c2cc3ccccc3o2)cc1Br)Nc1ccccc1,n
COc1ccc(-c2cnnc(N/N=C/c3ccc(O)cc3)n2)cc1,-77
Cc1ccc(NC(=O)c2c(C)nn(-c3ccccc3)c2Cl)cc1,-81
Cc1ccc(C(=O)OCC(=O)c2cc(C)n(CC3CCCO3)c2C)cc1 (centres undefined),-161
O=C(N/N=C/C(Cl)=C/c1ccccc1)c1ccco1,-158
COc1cc(-c2cc(C(=O)Nc3nc4ccccc4s3)c3ccccc3n2)cc(OC)c1OC,-65.3
COc1ccc2nc(SCC(=O)Nc3ccc4sc(C)nc4c3)c(C#N)cc2c1,-148
CN(C)CCCNC(=S)NCC(c1ccc(Cl)cc1Cl)c1c[nH]c2ccccc12 (centres undefined),n
SMILES,aSyn UTR act
CN(C)CCCN(C(=O)CCc1ccccc1)c1nc2ccc(Cl)cc2s1,n
O=C1C(Cl)=C(N2CCOCC2)C(=O)N1CCc1ccccc1,-212
Cc1cccc(NC(=O)Nc2ccc(Cl)cc2)n1,-99
COc1ccc(OC)c2sc(N3CCCCC3)nc12,-61.6
Cc1cccc(C(=O)N[C@H](C(=O)Nc2nc3ccccc3[nH]2)C(C)C)c1,n
O=Cc1cc(-c2ccccc2)[nH]c1-c1ccccc1,-64
CCCc1ccc(-c2cc(C(=O)N/N=C/c3ccc([N+](=O)[O-])o3)c3ccccc3n2)cc1,-75
O=C(N/N=C/C(Cl)=C\c1ccccc1)c1cccs1,-92
N#Cc1ccccc1NC(=O)c1ccccc1OCC(=O)NCc1ccco1,-68.3
Cc1ccc2nc(-c3ccc(NC(=O)CN4CCN(c5ccccn5)CC4)cc3)sc2c1,-146
Oc1cccc(-c2nc3ccc4ccccc4c3c3c2CCC3)c1,-137
Nc1nc2ccccc2cc1-c1cccs1,-121
Cc1ccc(Cn2ccc(NC(=O)c3noc4c3CCCC4)n2)cc1,-111
O=C(Nc1cccc(Cl)c1)c1csc(-c2ccccc2)n1,-121
N#CC1=C2Sc3ccccc3N2CCCC1=O,-171
COc1cccc(NC(=O)c2ocnc2C)c1,-81.0
COc1cc(SC)ccc1C(=O)Nc1ccc2c(c1)CCC2,-119
O=C(CCN1C(=O)c2cccc3cccc(c23)C1=O)N1CCOCC1,-102
C(#CC1CCCC1)c1ccc2c(c1)COc1c3ccccc3nn1-2,-146.2
COc1ccc2nc(NC(=S)N(C)C)sc2c1,-80.6
Cc1c(NC(=O)Nc2ccc3c(c2)OCO3)cccc1[N+](=O)[O-],-96
COc1ccc(-c2nc(N/N=C(\C)c3ccc(O)cc3)c3ccccc3n2)cc1,-92
O=C(COc1ccc(Br)cc1)N1CCc2ccccc21,-100
CC(=O)c1cc(C#N)c(SCc2ccc(F)cc2)nc1C,-98
CC(=O)/C(=N/Nc1ccc(Br)cc1)N1CCCc2ccccc21,n
SMILES,aSyn UTR act
Cc1ccc(N=Cc2nc(-c3ccco3)oc2O)cc1,-68.9
CC(C)(C)c1ccc(C(=O)NCc2ccccc2)cc1,-88
C=CCNc1nc(-c2ccc(OC)cc2OC)cs1,-320.6
COc1ccc(NC(=S)Nc2ncccc2C)c(OC)c1,-93
CCCCc1nc2cc(C(=O)N3CCCC3)ccc2o1,-90
CNC(=O)c1[nH]nc2c1CCc1cc(OC)ccc1-2,-105.3
CC1CC(C)CN(CCCNC(=O)c2ccc3nc(N4CCOCC4)sc3c2)C1 (centres undefined),-113.2
COc1ccc(/C=C/C(=O)Nc2nonc2NC(C)=O)cc1,-155
COC(=O)c1sccc1-c1ccc(C(=O)Nc2ccccc2)o1,-115.1
C/C(=N/NC(=O)c1ccc2c(c1)OCO2)c1ccc(NC(=O)C(F)(F)F)cc1,-127.2
CCCC(=O)Nc1ccc(NC(=O)c2cc3ccccc3o2)c(OC)c1,-222
O=[N+]([O-])C(/C=C(\Cl)[N+](=O)[O-])=C(N1CCCCC1)N1CCCCC1,-69
COc1ccc(CC(=O)N2CCC(c3ccccc3)C2)cc1 (centres undefined),-65
CC(=O)c1ccc(OCc2cc(C(=O)N3CC4C[C@@H]5CC3C[C@H](C4)C5)no2)cc1,-134
CC(=O)Nc1nccc(-c2cc(-c3ccccc3)no2)n1,-180.4
Cc1sc(NC(=O)c2cccs2)c(C(N)=O)c1C,-255
COc1cc(/C=C/c2cc[n+](C)cc2)ccc1OCC(=O)Nc1ccccc1,-76
O=S(=O)(Cc1cc(-c2ccccc2Cl)no1)c1ccccc1,-130
Cc1ccc(NC(=O)Nc2cccc(C)n2)cc1,-76
C[n+]1c2n(c3ccccc31)N=C(c1ccccc1)CS2,-68
O=C(c1cc2ccccc2oc1=O)N(Cc1ccc(F)cc1)C1CCS(=O)(=O)C1 (centres undefined),-121
O=C(Nc1ccccc1)Nc1ccc2c(c1)CCC2,-135
CCCOc1ccc(C2=NNC(=O)CC2)cc1,n
O=C(NNS(=O)(=O)c1ccccc1[N+](=O)[O-])c1cccc([N+](=O)[O-])c1,-69
CCCSc1nnc(NC(=O)c2ccco2)s1,-81
SMILES,aSyn UTR act
COc1ccc2nc(C)cc(SCC(=O)N/N=C/c3ccc(O)cc3O)c2c1,n
Cc1ccc(C(=O)OCC(=O)NCc2cccs2)c(C)c1,-75
Cc1c(NC(=O)c2ccc([N+](=O)[O-])o2)cccc1-c1nc2ncccc2o1,-228
CN(C)S(=O)(=O)Oc1cccc(C(=O)Nc2ccc(Cl)cc2)c1,-129
O=C(Nc1ccccc1)c1cccc(N2CCCC2=O)c1,-117
O=[N+]([O-])c1cc(Cl)cc(/C=N\Nc2ccccn2)c1O,n
Cc1cc(SCC(=O)N/N=C/c2ccc(O)cc2O)nc2ccccc12,n
Cn1c(COc2ccccc2)nc2ccccc21,-99
COc1ccc(NC(=O)c2oc3ccccc3c2C)c(OC)c1,-216
O=C(O)c1ccc(N=NN2CCCCC2)cc1,-85
O=C(/C=C/c1cccc(Cl)c1)Nc1ncccn1,-76
O=C(Cn1nnc(-c2ccc(OCc3ccccc3F)cc2)n1)N1CCOCC1,-69.8
O=C(Nc1ccc2c(c1)CCC2)Nc1ccc2c(c1)OCO2,-111
CCCSc1nnc(NC(=O)Nc2ccccc2)s1,-92
COc1cccc(-c2nn(C)c3sc(C(=O)NCCCN(C)Cc4ccccc4)cc23)c1,-76
CCCc1cc(C(=O)NNC(=S)Nc2cccc(C)c2)cs1,-101
O=C(CSc1nnc(-c2ccc(C(F)(F)F)cn2)o1)Nc1ccccc1Cl,-98.0
CN=C1S/C(=C\c2ccc(N3CCCC3)c(F)c2)C(=O)N1C,-139
N/C(=N\OC(=O)c1ccco1)c1cccc(Br)c1,-249
CCCc1cc(C(=O)Nc2cccc(Cl)c2C)no1,-150.0

# Screening data deposited in PubChem BioAssay by Broad Institute.
